Data from PubChem BioAssay (EPA / NIEHS).
Several values for one entry are separate records, joined by “and”; a condition that tells them apart may be missing. Identical values can stand only once. Records with an inconclusive call do not appear. Activity calls are given as the source filed them. The calls were made as follows, unless noted: active = hit-call score of the fitted dose curve at least 0.9, where 1 is the maximum; inconclusive = response in the unintended direction; inactive = score below 0.9.

Columns and labels:
[1] = system: Sodium/Iodide Symporter (NIS), SLC5A5 (gene 6528); test: CPHEA_Stoker_NIS_Inhibition_RAIU: CPHEA's Radioactive Iodide Uptake (RAIU) Assay for Sodium/Iodide Symporter (NIS) Inhibition, Stoker and Laws Labs (AID 2283841)
Method in brief: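 HEK293T cells stably expressing human NIS (hNIS-HEK293T-EPA) were exposed to test chemicals at 0.001–100uM (0.5% final DMSO) with 125I at a final 329pM in HBSS/10mM HEPES pH 7.4. After 2 hours at room temperature and ice-cold washes, intracellular 125I was counted as CPM and normalized to DMSO wells.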

[2] = CPHEA_Stoker_NIS_Cytotoxicity: Cytotoxicity Assessment for CPHEA's Radioactive Iodide Uptake (RAIU) Assay for Sodium/Iodide Symporter (NIS) Inhibition, Stoker and Laws Labs (AID 2283897)
Method in brief: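 hNIS-HEK293T-EPA human kidney cells were exposed for 2 hours at room temperature to test chemicals (0.001–100uM, 0.5% final DMSO) in HEPES-buffered HBSS, pH 7.4. Viability was read as ATP content by luciferase bioluminescence, loss of signal versus DMSO.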

[3] = target: human Thyroid hormone Receptor beta (TRb), THRB (gene 7068) (UniProt P10828); test: ATG_hTRb_XSP2: Attagene TRANS-FACTORIAL Multi-Species (XSP2) HepG2 Assay for human Thyroid hormone Receptor beta (TRb) (AID 2283840);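 also: actives raise reporter mRNA so potency reflects agonist-like gain of signal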
human Thyroid hormone Receptor beta (TRb), THRB (gene 7068), sequence (P10828 whole entry, looked up, the tested form may be a part): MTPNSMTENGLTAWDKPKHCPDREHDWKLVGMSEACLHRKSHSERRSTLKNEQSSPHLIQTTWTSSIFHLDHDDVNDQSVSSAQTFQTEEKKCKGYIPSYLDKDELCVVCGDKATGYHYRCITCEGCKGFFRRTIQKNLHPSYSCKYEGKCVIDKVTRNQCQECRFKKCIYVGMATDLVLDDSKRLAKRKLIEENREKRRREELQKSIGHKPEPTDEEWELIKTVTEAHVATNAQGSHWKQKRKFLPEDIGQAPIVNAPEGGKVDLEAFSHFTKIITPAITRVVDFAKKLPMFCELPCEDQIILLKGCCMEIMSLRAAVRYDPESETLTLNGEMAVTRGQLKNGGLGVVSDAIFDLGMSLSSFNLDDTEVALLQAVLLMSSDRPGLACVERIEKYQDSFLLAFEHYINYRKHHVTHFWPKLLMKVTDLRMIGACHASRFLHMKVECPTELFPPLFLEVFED
Method in brief: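 HepG2 transiently transfected with a multi-species panel including a human TRb–Gal4 chimera driving Gal4-UAS reporters; medium contained 3 nM 6-alpha-fluorotestosterone and 1.5 nM norgestrel. 24 h dosing; RT-PCR/capillary electrophoresis readout; positive-direction fit vs DMSO.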

PGR (gene 5241) [4] = target: PGR (gene 5241) (UniProt P06401); test: TOX21_PR_BLA_Followup_Antagonist_ratio: Tox21 HEK293 Progesterone Receptor (PR) Antagonism Beta-lactamase Follow-Up Assay, Ratio (AID 2283934);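 also: PR-UAS-bla HEK293T cells stimulated with 1 nM R5020 agonist for 16 hr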
PGR (gene 5241), sequence (P06401 whole entry, looked up): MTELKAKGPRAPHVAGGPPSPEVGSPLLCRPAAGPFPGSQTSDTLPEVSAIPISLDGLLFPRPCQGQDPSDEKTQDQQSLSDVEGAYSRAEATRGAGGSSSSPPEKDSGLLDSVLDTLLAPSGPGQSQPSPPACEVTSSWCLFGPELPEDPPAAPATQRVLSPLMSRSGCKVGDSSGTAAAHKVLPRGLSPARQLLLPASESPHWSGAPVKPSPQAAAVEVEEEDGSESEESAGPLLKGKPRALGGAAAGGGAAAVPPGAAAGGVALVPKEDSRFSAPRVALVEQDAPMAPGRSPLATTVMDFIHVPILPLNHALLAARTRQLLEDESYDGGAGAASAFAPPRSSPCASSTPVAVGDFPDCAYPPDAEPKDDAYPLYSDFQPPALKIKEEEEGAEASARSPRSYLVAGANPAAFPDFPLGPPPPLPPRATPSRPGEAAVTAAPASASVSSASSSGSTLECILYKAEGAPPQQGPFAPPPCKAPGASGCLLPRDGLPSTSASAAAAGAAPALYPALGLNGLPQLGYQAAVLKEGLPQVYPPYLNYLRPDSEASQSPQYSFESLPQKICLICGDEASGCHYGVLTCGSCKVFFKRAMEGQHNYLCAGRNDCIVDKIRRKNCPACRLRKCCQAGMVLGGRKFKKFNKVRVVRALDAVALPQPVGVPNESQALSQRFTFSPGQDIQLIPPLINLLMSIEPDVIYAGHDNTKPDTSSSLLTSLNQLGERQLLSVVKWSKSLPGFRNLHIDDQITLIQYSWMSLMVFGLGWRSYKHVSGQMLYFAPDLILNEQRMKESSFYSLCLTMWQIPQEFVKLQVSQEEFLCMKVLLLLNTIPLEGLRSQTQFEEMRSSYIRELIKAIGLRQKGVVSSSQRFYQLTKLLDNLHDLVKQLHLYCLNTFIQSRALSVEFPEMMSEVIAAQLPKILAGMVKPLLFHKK
Method in brief: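 Cells are plated, rested 6 hr, then dosed with test compound in DMSO and challenged with 1 nM promegestone. After 16 hr incubation, substrate loading for 2 h at room temperature precedes fluorescence reading; viability is measured in the same wells.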

[5] = TOX21_PR_BLA_Followup_Antagonist_viability: Viability Assessment in the Tox21 HEK293 Progesterone Receptor (PR) Antagonism Beta-lactamase Follow-Up Assay (AID 2283936);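 also: cells exposed to compound with R5020 agonist for 16 h; hits lower the luminescence signal meaning cytotoxicity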
Method in brief: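 PR-UAS-bla HEK293T cells in medium with 2% charcoal-stripped FBS were treated with compounds plus R5020 for 16 hr at 37C. After the beta-lactamase read, CellTiter-Glo was added to the same wells and luminescence read after 30 min at room temperature.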

PGR (gene 5241) [6] = target: PGR (gene 5241) (UniProt P06401); test: TOX21_PR_LUC_Followup_Antagonist: Tox21 HEK293 Progesterone Receptor (PR) Antagonism Luciferase Follow-Up Assay (AID 2283938);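 also: curve fitted upward as signal gain over DMSO baseline despite antagonist label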
Method in brief: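 HEK293-PR-A-luc cells, 3,000/well, preincubated 5 h at 37C before compound addition in DMSO; 16 h compound exposure at 37C. ONE-Glo luciferase luminescence read after 30 min at room temperature, fitted relative to DMSO baseline.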

[7] = CEETOX_H295R_OHPREG_noMTC: CeeTox H295R High-throughput Steroidogenesis Assay for OH-Pregnenolone (OHPREG), maximum tolerated concentration (MTC) filtered results only (AID 2283912; active = hit-call score of the fitted dose curve at least 0.9, where 1 is the maximum; inactive = score below 0.9); details: actives raise or lower the signal
Method in brief: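 Readout is HPLC-MS/MS quantification of 17alpha-hydroxypregnenolone released by forskolin-stimulated H295R cells over 48 h of chemical exposure, DMSO as baseline.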

[8] = CEETOX_H295R_OHPROG_noMTC: CeeTox H295R High-throughput Steroidogenesis Assay for OH-Progesterone (OHPROG), maximum tolerated concentration (MTC) filtered results only (AID 2283914; active = hit-call score of the fitted dose curve at least 0.9, where 1 is the maximum; inactive = score below 0.9); details: actives raise or lower the signal
Method in brief: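 Analysis uses all tested concentrations, without maximum-tolerated-concentration screening by MTT. H295R cells, forskolin-primed (10 uM, 48 h), receive chemical for 48 h; hormone in medium measured by HPLC-MS/MS, with bidirectional curve fitting against DMSO.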

[9] = CEETOX_H295R_ANDR_noMTC: CeeTox H295R High-throughput Steroidogenesis Assay for Androstenedione (ANDR), maximum tolerated concentration (MTC) filtered results only (AID 2283915; active = hit-call score of the fitted dose curve at least 0.9, where 1 is the maximum; inactive = score below 0.9); details: actives raise or lower the signal
Method in brief: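 Androstenedione secreted into medium was measured by LC-MS/MS after MTBE extraction. Human adrenal H295R cells received 10 uM forskolin for 48 h before 48 h chemical exposure (0.1% DMSO). Gain or loss fitted against DMSO, including concentrations above the MTT-derived MTC.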

[10] = CEETOX_H295R_ESTRADIOL_noMTC: CeeTox H295R High-throughput Steroidogenesis Assay for Estradiol, maximum tolerated concentration (MTC) filtered results only (AID 2283919; active = hit-call score of the fitted dose curve at least 0.9, where 1 is the maximum; inactive = score below 0.9); details: actives raise or lower the signal
Method in brief: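 Readout: dansyl-derivatized estradiol quantified by LC-MS/MS in medium from H295R cells dosed 48 h (0.1% DMSO) following 48 h forskolin (10 uM) prestimulation. Gain or loss of signal fitted against DMSO; no MTC filtering applied.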

[11] = CEETOX_H295R_PROG_noMTC: CeeTox H295R High-throughput Steroidogenesis Assay for Progesterone (PROG), maximum tolerated concentration (MTC) filtered results only (AID 2283920; active = hit-call score of the fitted dose curve at least 0.9, where 1 is the maximum; inactive = score below 0.9); details: actives raise or lower the signal
Method in brief: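 Progesterone synthesis in the human adrenal line H295R is measured by HPLC-MS/MS after 48 h chemical exposure following 48 h forskolin (10 uM) stimulation. Activity in either direction is fitted relative to DMSO.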

[12] = CEETOX_H295R_ESTRONE_noMTC: CeeTox H295R High-throughput Steroidogenesis Assay for Estrone, maximum tolerated concentration (MTC) filtered results only (AID 2283921; active = hit-call score of the fitted dose curve at least 0.9, where 1 is the maximum; inactive = score below 0.9); details: actives raise or lower the signal
Method in brief: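 Estrone in spent medium, quantified by tandem MS following dansyl chloride derivatization, after 48 h chemical exposure (0.1% DMSO) of forskolin-prestimulated (10 uM, 48 h) H295R cells; concentrations not MTC-filtered, bidirectional fit against DMSO.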

[13] = CEETOX_H295R_TESTO_noMTC: CeeTox H295R High-throughput Steroidogenesis Assay for Testosterone (TESTO), maximum tolerated concentration (MTC) filtered results only (AID 2283924; active = hit-call score of the fitted dose curve at least 0.9, where 1 is the maximum; inactive = score below 0.9); details: actives raise or lower the signal
Method in brief: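 Medium testosterone, measured by HPLC-MS/MS after liquid-liquid extraction, was fitted in both directions relative to DMSO without MTC filtering. Adrenal H295R cells received 48 h chemical exposure (0.1% DMSO final) after 48 h forskolin (10 uM) prestimulation; viability by MTT.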

[14] = target: Thyroid hormone receptor alpha (Rattus norvegicus) + Thyroid hormone receptor beta (Rattus norvegicus) (UniProt P18113+P63059); test: TOX21_TR_LUC_GH3_Agonist_Followup: Tox21 GH3 Thyroid Hormone Receptor Agonism Luciferase Follow-Up Assay (AID 2283939)
Thyroid hormone receptor alpha (Rattus norvegicus) + Thyroid hormone receptor beta (Rattus norvegicus), sequence (P63059 whole entry, looked up): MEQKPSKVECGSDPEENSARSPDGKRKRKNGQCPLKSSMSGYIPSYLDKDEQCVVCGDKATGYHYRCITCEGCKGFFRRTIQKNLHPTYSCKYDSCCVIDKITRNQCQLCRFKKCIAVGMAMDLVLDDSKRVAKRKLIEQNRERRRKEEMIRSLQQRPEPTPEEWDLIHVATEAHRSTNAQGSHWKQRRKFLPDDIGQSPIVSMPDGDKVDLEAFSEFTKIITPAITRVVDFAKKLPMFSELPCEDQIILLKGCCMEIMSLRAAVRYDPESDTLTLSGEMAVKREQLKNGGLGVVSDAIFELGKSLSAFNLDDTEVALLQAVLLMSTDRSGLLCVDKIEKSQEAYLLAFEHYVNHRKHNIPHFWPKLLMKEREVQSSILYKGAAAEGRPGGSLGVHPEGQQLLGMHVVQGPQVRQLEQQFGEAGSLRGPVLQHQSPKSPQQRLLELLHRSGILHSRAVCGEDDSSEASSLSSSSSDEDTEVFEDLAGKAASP
Thyroid hormone receptor alpha (Rattus norvegicus) + Thyroid hormone receptor beta (Rattus norvegicus), sequence (P18113 whole entry, looked up): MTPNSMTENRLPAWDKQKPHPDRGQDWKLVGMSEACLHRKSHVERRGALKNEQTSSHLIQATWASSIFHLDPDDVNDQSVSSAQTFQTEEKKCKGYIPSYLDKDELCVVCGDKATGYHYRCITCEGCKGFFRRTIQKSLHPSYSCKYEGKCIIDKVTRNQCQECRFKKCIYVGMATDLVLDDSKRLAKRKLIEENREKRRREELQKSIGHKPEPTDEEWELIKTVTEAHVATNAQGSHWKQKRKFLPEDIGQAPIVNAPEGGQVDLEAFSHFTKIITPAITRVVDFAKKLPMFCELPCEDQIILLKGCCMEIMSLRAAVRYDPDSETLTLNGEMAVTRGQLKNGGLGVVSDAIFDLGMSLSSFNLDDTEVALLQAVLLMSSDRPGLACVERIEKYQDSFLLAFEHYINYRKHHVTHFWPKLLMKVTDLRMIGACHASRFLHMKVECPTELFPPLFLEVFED
Method in brief: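 Agonist-mode confirmatory run: 15 concentrations (5 nM to 92 uM final) on GH3 rat pituitary cells, 24 h at 37C/5% CO2, T3 as positive control. Luminescence read with ONE-Glo after 30 min.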

PGR (gene 5241) [15] = target: PGR (gene 5241) (UniProt P06401); test: TOX21_PR_BLA_Followup_Agonist_ratio: Tox21 HEK293 Progesterone Receptor (PR) Agonism Beta-lactamase Follow-Up Assay, Ratio (AID 2283933)
Method in brief: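 Cells were seeded and held 6 hr before compound addition, exposed for 16 hr at 37C, then given FRET substrate for 2 hr at room temperature. Agonism was scored from the blue/green substrate cleavage ratio against DMSO controls.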

PGR (gene 5241) [16] = target: PGR (gene 5241) (UniProt P06401); test: TOX21_PR_LUC_Followup_Agonist: Tox21 HEK293 Progesterone Receptor (PR) Agonism Luciferase Follow-Up Assay (AID 2283937; active = hit-call score of the fitted dose curve at least 0.9, where 1 is the maximum; inactive = score below 0.9)
Method in brief: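 Seed HEK293-PR-A-luc cells, wait 5 h, add compounds in DMSO, incubate 16 h at 37C, add ONE-Glo, read luminescence after 30 min. Activity is increase over DMSO controls; run with a viability counter-screen.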

Structure (SMILES): Cc1cccc(C)c1N
- outcome [1]: inactive
- outcome [2]: inactive

Structure (SMILES): O=C(O)C(F)(F)C(F)(F)C(F)(F)C(F)(F)C(F)(F)C(F)(F)C(F)(F)C(F)(F)F
- AC50 [1]: 12 µM (active)
- outcome [2]: inactive

Structure (SMILES): C[C@]12CCC(=O)C=C1CC[C@@H]1[C@@H]2CC[C@@]2(C)[C@H]1CC[C@]2(C)O
- outcome [3]: inactive
- outcome (PGR (gene 5241) [4]): inactive
- outcome [5]: inactive
- outcome (PGR (gene 5241) [6]): inactive

Structure (SMILES): CCC(C)c1cc([N+](=O)[O-])cc([N+](=O)[O-])c1O (stereo unspecified)
- outcome [1]: inactive
- outcome [2]: inactive

Structure (SMILES): O=NN(c1ccccc1)c1ccccc1
- outcome [1]: inactive
- outcome [2]: inactive

Structure (SMILES): Cc1cc(-c2ccc(N)c(C)c2)ccc1N
- outcome [3]: inactive

Structure (SMILES): COc1ccc(O)c(C(C)(C)C)c1
- outcome [2]: inactive
- outcome [5]: inactive
- outcome (PGR (gene 5241) [6]): inactive

Structure (SMILES): CCCCCCCCCC[N+](C)(C)CCCCCCCCCC
- outcome [1]: inactive
- outcome [2]: inactive

Structure (SMILES): CO/C=C(/C(=O)OC)c1ccccc1COc1cccc(C(F)(F)F)n1
- outcome [1]: inactive
- outcome [2]: inactive

Structure (SMILES): CCSC(=O)N(CC)C1CCCCC1
- outcome [1]: inactive
- outcome [2]: inactive

Structure (SMILES): Clc1ccc(C(c2ccccc2Cl)C(Cl)(Cl)Cl)cc1 (stereo unspecified)
- outcome [3]: inactive
- AC50 (PGR (gene 5241) [4]): 12.7 µM (active)
- AC50 (PGR (gene 5241) [6]): 15.6 µM (active)

Structure (SMILES): O=S(=O)(O)C(F)(F)C(F)(F)C(F)(F)C(F)(F)C(F)(F)C(F)(F)F
- AC50 [1]: 23.3 µM (active) and 7.48 µM (active) and 2.33 µM (active)
- outcome [2]: inactive

Structure (SMILES): O=S(=O)(O)C(F)(F)C(F)(F)C(F)(F)C(F)(F)F
- outcome [1]: inactive
- outcome [2]: inactive

Structure (SMILES): Cc1cc2c3c(c1)C(c1ccccc1)=N[C@@H](NC(=O)c1ccncc1)C(=O)N3CC2
- outcome [2]: inactive

Structure (SMILES): CCCCCCCCCc1ccc(O)cc1
- AC50 (PGR (gene 5241) [4]): 68.3 µM (active)
- outcome [5]: inactive
- outcome (PGR (gene 5241) [6]): inactive

Structure (SMILES): O=C(O)C(F)(F)C(F)(F)C(F)(F)C(F)(F)C(F)(F)F
- outcome [1]: inactive

Structure (SMILES): Cc1ccccc1CO[C@@H]1C[C@@]2(C(C)C)CC[C@]1(C)O2
- outcome [1]: inactive
- outcome [2]: inactive

Structure (SMILES): CCCCCCCCOC(=O)c1ccccc1C(=O)OCCCCCCCC
- outcome [7]: inactive
- outcome [8]: inactive
- outcome [9]: inactive
- outcome [10]: inactive
- outcome [11]: inactive
- outcome [12]: inactive
- outcome [13]: inactive

Structure (SMILES): ClC1=C(Cl)[C@]2(Cl)[C@@H]3[C@@H](Cl)[C@H]4O[C@H]4[C@@H]3C1(Cl)C2(Cl)Cl
- outcome [1]: inactive
- outcome [2]: inactive

Structure (SMILES): CCNc1nc(NC(C)C)nc(SC)n1
- outcome [1]: inactive
- outcome [2]: inactive

Structure (SMILES): Cc1cc(O)ccc1Cl
- outcome [14]: inactive

Structure (SMILES): N#Cc1ccc(N(CC(N)=O)CC(F)(F)F)cc1C(F)(F)F
- outcome (PGR (gene 5241) [15]): inactive
- AC50 (PGR (gene 5241) [4]): 46.1 µM (active)
- outcome [5]: inactive
- outcome (PGR (gene 5241) [16]): inactive
- AC50 (PGR (gene 5241) [6]): 46.1 µM (active)

Structure (SMILES): CCOC(=O)C(O)(c1ccc(Cl)cc1)c1ccc(Cl)cc1
- outcome [3]: inactive
- outcome [1]: inactive
- outcome [2]: inactive
